IL-1B inflam inh: inflammasome signaling inhibition, IL-1 beta readout; THP-1 LPS/ATP IL-1B secretion, AlphaLISA, 16 h; hits give low values; actives 4.7% (n = 360,000); activity change, % at 57.5 µM; in the data active means activity change below about -50%; inconclusive means mostly about -30% to -49%
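THP-1 cells pretreated 1 hr with compounds (up to 57.5 uM final), then stimulated with LPS (250 ng/mL final) plus ATP (1.25 mM final); secreted IL-1B measured by AlphaLISA after 16 hr, decreased signal indicating inhibition.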
HT1080-NT tox: kills 2HG-producing HT-1080-NT fibrosarcoma cells; AID 686970; HT-1080-NT fibrosarcoma viability, CellTiter-Glo ATP luminescence, 48 h; actives 1.6% (n = 360,000); Potency, µM (highest dose often 46.1 µM), usual class: cytotoxic;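 further: NT is the 2HG producing partner of a matched IDH1 knockdown line; nearly all actives have a fitted effect of over 55% in size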
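Viability by CellTiter-Glo luminescence after 48 h compound exposure at 37C of HT-1080-NT cells (750/well, RPMI, 5% FBS). % activity scaled between DMSO wells and medium-only wells, then curve-fitted and categorized by curve class.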
HT1080 IDH1KD tx: toxicity to HT-1080 IDH1 knockdown cells (counter line); HT-1080 IDH1 knockdown viability, ATP luminescence, 48 h; AID 686971; actives 2% (n = 360,000); Potency, µM (titrated, usually from 46.1 µM), usual class: cytotoxic
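% activity derives from luminescence (CellTiter-Glo), normalised to DMSO and no-cell wells. HT-1080-IDH1KD cells, 750/well, had 48 h compound exposure at 37 °C.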
ELG1 DNA repair: blocks ELG1-dependent DNA repair in HEK293T cells. HEK293T ELG1-luciferase reporter, luminescence, 16 h; DNA damage induced by 5-fluorouridine. actives 2.3% (n = 330,000). Potency, µM (titrated, usually from 46.1 µM), usual class: inhibitors; further: nearly all actives have a fitted effect of over 55% in size
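DMSO vehicle served as the neutral condition. Each well held 2,000 cells given 5-fluorouridine plus compound; after 16 hr at 37 °C/5% CO2, ONE-Glo was added and luciferase measured 30 min later.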
TDP1 cell noCPT: qHTS for Inhibitors of human tyrosyl-DNA phosphodiesterase 1 (TDP1): qHTS in cells in absence of CPT | Potency, µM (highest dose often 46.2 µM), most hits filed as inhibitors | actives 15% (n = 420,000) | DT40 Tdp1-/- hTDP1 cells, no CPT, ATP luminescence, 48 h | AID 686978, 2013; further: nearly all actives have a fitted effect of over 55% in size
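Stably hTDP1-transfected Tdp1-null chicken DT40 cells were treated with library compounds minus camptothecin and grown for at least 48 hr at 37 °C, after which cellular ATP was quantified by luminescence.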
TDP1 cell CPT: growth inhibition of DT40 Tdp1-/-;hTDP1 cells with camptothecin (screen for TDP1 inhibitors); chicken DT40 Tdp1-/-;hTDP1 cells + 20 nM CPT, ATP luminescence, 48 h; Potency, µM (titrated, usually from 46.2 µM), hits mostly inhibitors; actives 12% (n = 420,000); further: nearly all actives have a fitted effect of over 55% in size
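Chicken DT40 Tdp1-/- cells stably complemented with human TDP1 were seeded at 400 cells/well in medium containing 20 nM camptothecin, exposed to pin-transferred compounds, and grown at 37 °C for at least 48 hr. Viability was read as ATP luminescence.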
A number is an active result; n = inactive; u = inconclusive; x = not tested or not shown; [ ] = dose if it differs, or a comment. Only some compounds are listed: those with a hit (about 19% of all), similar ones and a draw of the others. Unless noted, the call rests on the fitted dose curve; in most records, active means well fitted curve in the direction sought with a large enough effect; inconclusive means small, poorly fitted or top-dose-only effect, or another doubt; inactive means no such curve, though single readings can be large; an effect the other way counts as inactive or inconclusive.

SMILES	IL-1B inflam inh	HT1080-NT tox	HT1080 IDH1KD tx	ELG1 DNA repair	TDP1 cell noCPT	TDP1 cell CPT
CCNc1nc(NCC)n2c(SC(C(=O)Nc3cc(Cl)cc(Cl)c3)c3ccccc3)nnc2n1 (stereo not given)	n	n	n	n	16.4µM	23.1µM
O=C1CCN(Cc2ccccc2)S(=O)(=O)c2ccccc21	n	n	n	n	u	29µM
Cc1ccccc1N1C(=O)c2sc3nc4c(c(=O)n3c2C1=O)CCC4	n	u	u	n	18µM	5.8µM
COc1ccccc1CNC(=O)Cn1c(=O)ccc2cc(S(=O)(=O)N3CCC(C)CC3)ccc21	x	x	x	x	u	23.1µM
CCOC(=O)c1cc2c(=O)n3ccccc3nc2n(Cc2ccco2)c1=NC(=O)c1c(F)cccc1Cl	x	x	x	x	21µM	u
Cc1ccc2nccnc2c1	x	x	x	x	3.16µM	3.55µM
CCOC(=O)c1ccccc1NC(=O)CSc1cc(C)[nH]c(=O)n1	x	x	x	x	n	n
CCOC(=O)c1cc(C)n(-c2ccccc2)c1C	n	n	n	u	n	n
CSc1nc(Cl)c(C#N)c(-c2ccc(C)cc2)n1	n	n	n	u	u	9.2µM
O=C(c1ccc(Br)s1)N1CCN(C/C=C/c2ccccc2)CC1	n	n	n	u	u	u
CC(=O)c1cccc(NC(=O)C2=CC(c3ccc4c(c3)OCO4)=NS(=O)(=O)N2C)c1	n	n	n	n	16µM	u
COc1ccc(N=C(c2ccccc2)c2c(C)[nH]n(-c3ccccc3)c2=O)c(OC)c1	u	n	n	u	18.4µM	u
CC(=O)c1c(C)[nH]c(C(=O)COC(=O)CCCOc2ccccc2)c1C	n	n	n	n	n	n
CC(=O)c1c(C)[nH]c(C(=O)OCC(=O)c2ccc(C)s2)c1C	n	n	n	u	18.4µM	23.1µM
COCCCNC(=O)N1CCN(c2nnc(C)c3c(C)n(-c4ccc(Cl)cc4)nc23)CC1	x	x	x	x	n	n
Cc1ccc2c(c1)c(N=O)c(O)n2Cc1ccc(Cl)cc1	-73	n	n	u	n	n
COc1ccc(NC(=O)CCN2CCN(C/C=C/c3ccccc3)CC2)cc1	n	n	n	n	u	n
CCOC(=O)C1=CN(Cc2cccc(F)c2)S(=O)(=O)N(CC)C1c1ccc(C(F)(F)F)cc1 (stereo not given)	n	n	n	n	23µM	21µM
Cc1csc(N(C)C(=O)CSc2nnc(COc3cccc4ccccc34)o2)n1	n	6.3µM	u	n	5.8µM	5.8µM
COc1ccc(S(=O)(=O)N(C)C[C@H]2Oc3c(NS(=O)(=O)c4cn(C)cn4)cccc3C(=O)N([C@H](C)CO)C[C@@H]2C)cc1	n	n	n	n	n	n
Cc1cc(Br)c(NC(=O)CN2CCCC2)c(Br)c1	n	n	n	u	n	n
CCCC1=Nc2cc(C(=O)N3CCCC3)ccc2Sc2ccc(C)cc21	n	n	u	n	u	u
CCOC(=O)N1CCN(C(=O)CN(C)S(=O)(=O)c2ccc(OCC)cc2)CC1	n	n	n	n	n	n
O=C(CC(=O)OCc1ccccc1)OCc1ccccc1	n	n	n	x	n	n
COc1ccc(C(=O)Cn2c(C(C)=O)nc3ccccc32)cc1	n	n	u	x	7.3µM	15µM
CCOC(=O)c1ccc(-c2ccc(/C=N/NC(=O)Cc3nnc(N)s3)o2)cc1	n	n	n	u	u	n

Screens (PubChem)
